# A number with no mark means an inactive call.
# Molecular target: T1, USP38 (UniProt Q8NB14)
# T1 sequence (whole entry): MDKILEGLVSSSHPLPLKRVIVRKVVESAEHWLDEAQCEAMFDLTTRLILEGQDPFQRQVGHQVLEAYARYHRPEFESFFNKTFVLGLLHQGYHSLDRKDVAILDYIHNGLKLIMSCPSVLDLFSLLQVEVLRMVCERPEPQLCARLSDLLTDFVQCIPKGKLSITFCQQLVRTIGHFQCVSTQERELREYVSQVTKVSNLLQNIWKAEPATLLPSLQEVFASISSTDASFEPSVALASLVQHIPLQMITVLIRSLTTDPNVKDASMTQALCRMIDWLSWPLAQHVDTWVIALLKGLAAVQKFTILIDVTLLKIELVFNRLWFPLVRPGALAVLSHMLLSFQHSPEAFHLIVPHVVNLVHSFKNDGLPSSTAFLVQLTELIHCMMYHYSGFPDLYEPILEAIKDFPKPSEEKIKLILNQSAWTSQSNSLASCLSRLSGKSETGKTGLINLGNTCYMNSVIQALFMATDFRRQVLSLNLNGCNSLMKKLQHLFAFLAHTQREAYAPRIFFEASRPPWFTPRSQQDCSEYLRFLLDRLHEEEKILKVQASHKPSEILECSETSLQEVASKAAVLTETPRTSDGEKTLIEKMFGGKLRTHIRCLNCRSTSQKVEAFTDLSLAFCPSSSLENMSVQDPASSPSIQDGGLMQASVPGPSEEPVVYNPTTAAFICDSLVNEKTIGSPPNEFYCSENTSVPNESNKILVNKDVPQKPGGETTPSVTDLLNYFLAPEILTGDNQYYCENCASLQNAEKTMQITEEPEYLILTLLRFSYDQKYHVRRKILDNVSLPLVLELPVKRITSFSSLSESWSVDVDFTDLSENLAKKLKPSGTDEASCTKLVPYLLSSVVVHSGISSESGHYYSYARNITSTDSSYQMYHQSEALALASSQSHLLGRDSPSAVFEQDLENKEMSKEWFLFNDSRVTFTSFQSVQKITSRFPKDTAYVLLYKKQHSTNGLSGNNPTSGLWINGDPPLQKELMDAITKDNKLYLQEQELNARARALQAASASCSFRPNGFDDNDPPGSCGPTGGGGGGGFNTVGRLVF
# Assay: log2 ratio of Biotin-Ahx-Ub-VS probe labelling (fragment/DMSO); higher = less target engagement (more negative = stronger competition), active = hit call of the paper (q ≤ 0.05, log2 ratio ≤ -1)
# Details: compound concentration: 200 uM; treatment time: 3 h
# Experimental: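 Competitive ABPP in HEK293T cell lysate. Lysates were treated with each chloroacetamide fragment at 200 µM for 3 h, then with Biotin-Ahx-Ub-VS (0.5 µM, 1 h), NeutrAvidin-enriched and analysed by diaPASEF LC-MS/MS. Protein LFQ was median-normalised; average log2 ratio is fragment/DMSO from an unpaired t-test (n=3 treated, n=44 DMSO). Hits: q ≤ 0.05, log2 ratio ≤ -1, unique peptides ≥ 2.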
row,Structure (SMILES),log2 ratio of Biotin-Ahx-Ub-VS probe labelling
1,CC1CCCCN1C(=O)CCl (centres undefined),-0.196
2,CN(C(=O)CCl)C1CCCCC1,0.0172
3,Cc1cccc(NC(=O)CCl)c1,-0.146
4,CC(C)CN(C(=O)CCl)C1CC1,0.00725
5,O=C(CCl)Nc1cccc(Cl)c1,-0.568
6,Cc1ncsc1CNC(=O)CCl.Cl,0.147
7,CC(NC(=O)CCl)c1cccs1 (centres undefined),-0.0174
8,O=C(CCl)N1CCCCCCC1,-0.0744
9,O=C(CCl)NC(C1CC1)C1CC1,-0.124
10,O=C(CCl)NCC1CCC1,0.000742
11,CC1CN(C(=O)CCl)CC(C)O1 (centres undefined),-0.205
12,O=C(CCl)NCC1CCCO1 (centres undefined),-0.00745
13,Cc1nnc(NC(=O)CCl)s1,-0.33
14,O=C(CCl)NCc1ccco1,-0.144
15,O=C(CCl)N1CCCC1=O,-0.1
16,CC1CCCCC1NC(=O)CCl (centres undefined),-0.0227
17,Cc1nc(NC(=O)CCl)sc1C,-0.00435
18,N#CC1(NC(=O)CCl)CCCC1,-0.0299
19,Cc1cc(NC(=O)CCl)no1,-0.139
